Screening data from PubChem.
KDM5B inhibitor: inhibitors of human KDM5B histone demethylase; Q9UGL1; KDM5B demethylase, FDH-coupled NADH fluorescence (FDH is formaldehyde dehydrogenase); Potency, µM (doses to about 57.7 µM), hits mostly inhibitors; 220,000 compounds, 2.6% hits; AID 1347165; active means well fitted inhibition curve with a large enough effect; further: 0% is about no effect; nearly all actives have a fitted effect of over 70% in size
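KDM5BΔAP (200 nM final) in 50 mM HEPES pH 7.5, 0.01% Tween-20 was preincubated 10 min at RT with compound over a concentration range. Substrate mix (H3K4me3 12.5 µM, α-KG 25 µM, Fe²⁺, ascorbate, NAD⁺, FDH) was added, and NADH fluorescence change over 30 min gave dose-response curves.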
Active calls of the source: *; i = inactive. The sample as a whole holds a higher share of hits than the screen did. Potency means the concentration at half of the fitted maximal effect.

SMILES	KDM5B inhibitor
COCCNC(=O)[C@@H](C)C1CC[C@@]2(C)Cc3sc(CSc4ccccc4)nc3[C@@H](C)[C@@H]2[C@H]1O (stereo not given in full)	i
CCSCc1ccc(C(=O)O)cc1	i
COCCN1Cc2ccc(NCc3ccccc3)nc2C(C)(C(=O)Nc2cccnc2)C1 (stereo not given)	31.6µM*
O=C(CCc1nc2ccccc2s1)NCCc1ccccc1F	i
O=C(c1cc(-c2ccc(Cl)cc2Cl)c2cccn2n1)N1CCOCC1	i
COc1ccc(OC)c(C2=NOC(C(=O)O)C2)c1 (stereo not given)	28.2µM*
CC(=O)NC1(C#N)CCCCC1	i
c1coc(-c2nc3n(n2)C2(CCCCC2)[C@@H]2CCCC[C@@H]2N3)c1	i
O=C(NCc1ccc2c(c1)OCO2)c1cc2ccccc2[nH]1	i
Cc1cn2nc(C(=O)NCc3ccc(Cl)cc3)cc2c(=O)[nH]1	i
CN(C)C[C@@H]1CN(S(C)(=O)=O)C[C@H]1NC(=O)CCc1ccccc1	i
O=C1N[C@H](CC(=O)N2CCN(c3ccc(F)cc3)CC2)C(=O)Nc2ccccc21	i
O=C(Nc1cccc(C(F)(F)F)c1)c1noc2c1CCCC2	i
N#Cc1ccc(C(=O)N2CCC3(CC2)NC(=O)N(Cc2ccc(F)cc2)C3=O)cc1	i
COCc1c(C(=O)N2C[C@@H](COC)[C@H](c3ccncc3)C2)noc1C	i
COc1cccc(-c2ccnc(-c3nnc(C)n3C3CCCCC3)c2)c1	i
Cc1ccc(C(=O)Nc2cccc(-c3nc4ccccc4o3)c2)cc1[N+](=O)[O-]	i
Cc1nnc(N2CCOCC2)c2c1nnn2Cc1ccccc1Cl	i
Cc1ccc(C)c(Cn2ccn3nc4c(c3c2=O)CCCC4)c1	i
CC(C(=O)Nc1ccc(OC(F)F)c(Cl)c1)n1cccn1 (stereo not given)	i
Cc1ccccc1-c1nnc(SCC(=O)c2ccc(C#N)cc2)n1C	i
COc1ccc(CN2CCC3(CC2)CC(O)CCO3)cc1C (stereo not given)	i
CCc1noc(-c2ccn3c(CNC(=O)Cc4ccccc4Cl)nnc3c2)n1	15.8µM*
Fc1ccc(-c2csc(/C=C/c3cccc(OCc4ccccc4)c3)n2)cc1	i
COCCNC(=O)C1CC(=O)N(c2n[nH]c3ccccc23)C1 (stereo not given)	i
SMILES	KDM5B inhibitor
COC(=O)c1ccc(CN(C)C(=O)CCc2ncc(-c3ccc(F)cc3)o2)cc1	i
CCC(O)c1cc2n(n1)CCN(c1nc(-c3ccccc3)nc3c1CCC3)C2 (stereo not given)	i
O=C(N[C@@H]1CN(Cc2ccccc2)C[C@H]1CO)c1ccnnc1	i
COc1ccccc1-c1[nH]nc2ncc(-c3ccccc3C)nc12	31.6µM*
Fc1ccc(/C=N/N=C/c2ccc(F)cc2)cc1	i
CC(=O)CCc1c(C)nc2c(Cl)cccc2c1Cl	i
CN(c1cc(=O)c2ccnc(-c3ccc(F)c(Cl)c3)c2o1)C1CCOCC1	35.5µM*
Cn1nc(C(=O)Nc2ccccc2C(=O)NC2CC2)c2ccccc2c1=O	i
Cn1cc(-c2cnc(Nc3cncnc3)c3c2CCO3)cn1	i
COc1cc(-c2ccnc3nc(C4CCCCC4)nn23)cc(OC)c1OC	25.1µM*
CC(NC(=O)C1CCC1)C(=O)N1CCN(c2ccccn2)CC1 (stereo not given)	22.4µM*
Cc1csc2nc(-c3cccc(NS(=O)(=O)c4cccs4)c3)cn12	i
CCCCC1CCC(C(=O)NNC(=O)c2ccc(Br)cc2)CC1 (stereo not given)	i
NC(=O)C1CCN(c2cc(-c3noc([C@@H]4CCCN4Cc4ccc(Cl)cc4)n3)ccn2)CC1	31.6µM*
O=C(c1cncn1-c1ccc(F)cc1)N1CCN(CCN2CCCC2)CC1	i
C=CCNC(=O)NC(=O)CN(C)Cc1ccc(C(F)(F)F)cc1	i
Cc1ccc(C(=O)N(C)Cc2cccc(C(F)(F)F)c2)cc1	i
CCn1cc2c3c(cccc31)CN(C(=O)c1ccc(OC)c(F)c1)CC2	31.6µM*
COc1ccc(-c2nc(C(=O)N3CCC(C)CC3)nn2-c2ccccc2Cl)cc1	i
Cc1oc(-c2ccc(C(=O)NCCc3ccc(Cl)cc3)cc2)nc1CSc1ccccc1	i
Cc1ccc(CN2CC3(COCC2=O)CN(c2cnccn2)C3)cc1C	i
Cc1ccc(C(=O)N/C(=C\c2ccc(-c3ccc(Br)cc3)o2)C(=O)NC(C)(C)C)cc1	i
Cc1ccc2[nH]c(=O)c(CCC(=O)N3CCN(CC(C)C)CC3)cc2c1	22.4µM*
Cc1cccc(N(Cc2ccccc2)C(=O)c2ccccn2)c1	i
Cc1ccc(C(=O)N[C@H]2CO[C@H]3[C@@H]2OC[C@@H]3Nc2nccc(-c3ccc4c(c3)OCO4)n2)cc1	28.2µM*
SMILES	KDM5B inhibitor
O=C(NCC1(N2CCOCC2)CCSC1)Nc1ccccc1 (stereo not given)	i
Cc1noc(C)c1Cn1ccn2nc3c(c2c1=O)CCCC3	i
N#CCCCSc1ccc(C(F)(F)F)cn1	i
CN(Cc1nc2ccccc2s1)c1ncc(C(F)(F)F)cc1Cl	i
Cc1cc(C)cc(-c2ccc(C=O)cc2)c1	31.6µM*
COc1cc(C(=O)OCc2cc(=O)n3nc(C4CCCCC4)sc3n2)cc(OC)c1OC	i
C=CCn1c(SC)nc2c1c(=O)[nH]c(=O)n2C	i
CS(=O)(=O)c1ccc(CN2CCC[C@H]2c2nc(-c3ccc(-c4ccncc4)nc3)no2)cc1	i
COCC(=O)NCc1nc(-c2cccc(F)c2)c(-c2ccccn2)[nH]1	i
N#CC1CCN(C(=O)c2nc(-c3cccnc3)c3cnccn23)CC1	i
Cc1noc([C@@H]2CN(Cc3ccc(OC(C)C)cc3)C[C@H]2CO)n1	i
CCOc1cccc(-c2cc(C(=O)O)c3ccccc3n2)c1	i
CCc1nc(SCC(=O)Nc2ccc(C(=O)OC)cc2)[nH]c1C	i
O=C1NCCCCCCN(C(=O)c2ccco2)[C@H]2CCC[C@@H]12	i
Cc1nnc(-c2cc(-c3cnn(C)c3)ccn2)n1C1CCCCC1	i
CCOC(=O)c1oc2cc(OC)ccc2c(=O)c1-c1ccccc1OC	i
Cc1cccc(-c2cccc(CCOc3cnc4c(ccn4CC(=O)O)c3)c2)c1	31.6µM*
C=CCN(CC=C)Cc1nnc2cc(-c3nc(-c4ccccc4)no3)ccn12	25.1µM*
CCc1nc2c(=O)n(CC(=O)NCc3ccc(F)cc3Cl)nc(C)c2s1	i
NC(=O)C1CCN(Cc2nnc3cc(-c4nc(-c5ccccc5)no4)ccn23)CC1	6.31µM*
COCc1c(C(=O)N[C@@H]2CN(Cc3cccnc3)C[C@H]2CN(C)C)noc1C	i
Cc1ccc(NC(=O)N2CCC3(CC2)OCCO3)cc1C	i
Cc1cc(CN2CCN(Cc3nc(C(C)C)no3)CC2)on1	i
O=C(c1ccc2nccn2c1)N1CCC(C(O)CCc2ccccc2)CC1 (stereo not given)	i
O=C(Nc1ncc(-c2ccccc2)c2c1OCC2)C1CCOCC1	i
SMILES	KDM5B inhibitor
CN1CCN(c2cc(=O)c3ccnc(-c4cccc(F)c4)c3o2)CC1	35.5µM*
CN1CCN(C(=O)c2ccnc(-c3nnc4ccc(N(C)c5ccccc5)nn34)c2)CC1	i
O=C(c1ccsc1)N1CCC(Nc2cccnc2)C1 (stereo not given)	12.6µM*
O=C(NCc1cccnc1)C1CCN(C(=O)N2CC3CC(C2)[C@H]2CCCC(=O)N2C3)CC1 (stereo not given in full)	i
Fc1ccc(Cc2nc3nccc(-c4ccsc4)n3n2)cc1	25.1µM*
Cc1ccc2cc3cc(C(=O)NC4CCCCCC4)sc3nc2c1	i
